{
  "source": "PubChem BioAssay AID2147",
  "about": "(National Center for Advancing Translational Sciences (NCATS), 2009)",
  "note": "Among all 230,000 compounds or so, about 3,600 (1.6%) were called active. About 15% were inconclusive and are not listed. This excerpt belongs to a sample that is enriched for actives. Values without a mark were called inactive. Calls come from the whole dose curve; as a rule, active = well fitted inhibition curve with a large enough effect (not every such curve was filed as active); inconclusive = small, poorly fitted or top-dose-only effect, or another doubt; inactive = no such curve, though single readings can be large or run the other way. Note: nearly all actives have a fitted effect of over 50% in size. Potency is the fitted concentration of half-maximal effect.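 Throughout, for activity change, negative = inhibition: 0% = wells with enzyme and -100% = buffer wells without enzyme.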",
  "data": [
    {"biological_target": "Lysine-specific demethylase 4E (Homo sapiens) (UniProt B2RXH2)", "sequence (B2RXH2 1-337 limits assumed)": "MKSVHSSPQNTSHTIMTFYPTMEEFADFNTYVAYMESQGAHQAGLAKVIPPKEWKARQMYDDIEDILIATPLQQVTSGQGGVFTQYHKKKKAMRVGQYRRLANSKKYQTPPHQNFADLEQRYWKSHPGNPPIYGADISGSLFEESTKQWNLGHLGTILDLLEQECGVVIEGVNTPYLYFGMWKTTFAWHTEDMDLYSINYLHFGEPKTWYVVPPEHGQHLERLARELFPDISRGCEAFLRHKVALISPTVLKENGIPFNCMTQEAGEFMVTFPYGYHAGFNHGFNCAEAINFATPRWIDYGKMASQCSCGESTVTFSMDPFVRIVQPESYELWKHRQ", "test": "qHTS Assay for Inhibitors of Human Jumonji Domain Containing 2E (JMJD2E)", "conditions": "JMJD2E catalytic domain, FDH-coupled NADH fluorescence (FDH is formaldehyde dehydrogenase); series mostly up to 57.1 µM; activity change, negative = inhibition: at the top concentration", "text": "Assay Provider: Structural Genomics Consortium [SGC] Screening Center PI: Austin, C.P. Screening Center: NIH Chemical Genomics Center [NCGC] The fine interplay among methylation states of several lysine residues on the tails of histone proteins is a major determinant of the transcriptional state of the associated DNA coding regions and is commonly referred to as the histone code. Histone lysine demethylases catalyze the removal of methyl groups from methylated lysine sidechains on histones H3 and H4, thus antagonizing the reactions catalyzed by histone lysine methyltransferases. […] In search for novel inhibitors of JMJD2E demethylase, a member of the largest set of histone demethylases belonging to the Fe(II) and 2-oxoglutarate oxygenase (2OG) superfamily, we performed a quantitative high-throughput screen (Inglese 2006) by using an assay which utilizes a trimethylated peptide substrate corresponding to a fragment of histone H3 (sequence ARKme3STGGK) with detection of the formaldehyde co-product in real time by a formaldehyde dehydrogenase (FDH) coupled reaction. FDH catalyzes oxidation of formaldehyde to formic acid with the concomitant reduction of the non-fluorescent beta-nicotinamide adenine dinucleotide hydrate (NAD+) cofactor to the fluorescent NADH co-product. References: Inglese, J., Auld, D., Jadhav, A., Johnson, R., Simeonov, A., Yasgar, A., Zheng, W. and Austin, C. Proc Natl Acad Sci USA 2006, 103, 11473-11478. N. R. Rose, S. S. Ng, J. Mecinovic, B. M. Lienard, S. H. Bello, Z. Sun, M. A. McDonough, U. Oppermann and C. J. Schofield, J Med Chem, 2008, 51, 7053-7056. Sakurai, M., Rose, N., Schultz, L., Quinn, A., Jadhav, A., Ng, S., Oppermann, U., Schofield, C.J. and Simeonov, A. Mol BioSystems 2009, in press. S. Michael, D. Auld, C. Klumpp, A. Jadhav, W. Zheng, N. Thorne, C. Austin, J. Inglese and A. Simeonov, Assay Drug Dev Technol, 2008, 6, 637-657.\nReagents and Controls: Ferrous ammonium sulfate, (+)-sodium L-ascorbate, beta-nicotinamide adenine dinucleotide hydrate (NAD+), Tween-20, formaldehyde dehydrogenase from P. putida (FDH), and disodium 2-oxoglutarate were from Sigma (St. Louis, MO). Black solid-bottom 384-well or 1,536-well assay plates were from Greiner Bio-One (Monroe, NC). Enzyme was supplied by Prof. Udo Oppermann, SGC-Oxford. The catalytic domain of human JMJD2E (residues 1-337) was produced as an N-terminally His6-tagged protein in E. coli, and purified by Ni-affinity chromatography and size-exclusion chromatography, and stored in HEPES 50 mM/ NaCl 500 mM pH 7.5, as reported in Rose 2008. The trimethylated histone peptide substrate ARK(me3)STGGK was synthesized and HPLC-purified by the Tufts University Core Facility (Boston, MA). Substrate solution (Sakurai 2009) contained 50 uM ARK(me3)STGGK, 0.00025 U/uL FDH, 50 uM 2-oxoglutarate, 250 uM NAD+, 1 mM ascorbate, and 10 uM ferrous ammonium sulfate. Controls and plate map: Buffer (150 mM HEPES pH 7.5 containing 0.01% Tween-20) in columns 3 and 4 as negative control (no enzyme) and 100 nM JMJD2E final concentration in columns 1,2, and 5-48. Assay Steps: Enzyme and buffer solutions (3 uL) were dispensed into a 1,536-well Greiner black solid-bottom assay plate. The library compounds (23 nL) were transferred using a Kalypsys pintool equipped with 1,536-pin array. The plate was incubated at room temperature (15 min), and then a 1 uL aliquot of substrate solution was added to initiate the reaction. The plate was transferred to ViewLux imager where an initial reading using standard UV optics (Ex 340 nm, Em 450 nm) was obtained. The plate was then removed from the reader, incubated for 30 minutes at room temperature, and returned to the reader for a second fluorescence reading. A fully automated robotic screening system (Kalypsys Inc, San diego, CA) was used to perform the above steps as described previously (Michael 2008). […]", "units": {"activity change, negative = inhibition": "%"}, "values": [
      {"smiles": "Nc1ccccc1SCc1cc([N+](=O)[O-])cc2c1OCOC2", "activity change, negative = inhibition": -7.45},
      {"smiles": "Cc1ccc(NNC(=O)c2c(F)cccc2Cl)cc1Cl", "activity change, negative = inhibition": -12.8},
      {"smiles": "C=CCNC(=O)CSc1nc2scc(-c3ccco3)c2c(=O)n1CC=C", "activity change, negative = inhibition": -26.5},
      {"smiles": "Nc1ccccc1Sc1ccc(C(F)(F)F)cc1[N+](=O)[O-]", "activity change, negative = inhibition": -29.3},
      {"smiles": "O=C(C[n+]1ccc2c(c1)nnn2-c1ccccc1)c1ccc(Cl)cc1", "activity change, negative = inhibition": 9.12},
      {"smiles": "c1ccc(CSc2nnc(-c3ccco3)n2Cc2ccccc2)cc1", "activity change, negative = inhibition": -1.27},
      {"smiles": "CC(C)[C@@H](CC(=O)N[C@@H]1CCNC[C@H]1C(=O)N[C@H](CC(=O)N[C@@H](CCC(=O)O)CC(=O)O)Cc1ccccc1)NC(=O)C[C@H](CO)NC(=O)[C@@H]1CNCC[C@H]1N", "activity change, negative = inhibition": -2.84},
      {"smiles": "O=C(CSc1ncn[nH]1)Nc1nc(-c2cccc([N+](=O)[O-])c2)cs1", "activity change, negative = inhibition": 14.6},
      {"smiles": "CCC1C(C#N)=C(SC)NC2=C1C(=O)CC(C)(C)C2", "note": "(stereo not given)", "activity change, negative = inhibition": -6.81},
      {"smiles": "O=C(Cc1ccccc1)Nc1c(Cl)ccc2nsnc12", "activity change, negative = inhibition": 9.63},
      {"smiles": "CCOC(=O)C1CCN(CCC(=O)Nc2cccc(C)c2)CC1", "activity change, negative = inhibition": 7.65},
      {"smiles": "O=c1nc2s/c(=C\\c3ccco3)c(=O)n2nc1Cc1ccccc1", "Potency": "15.8 µM (active)"},
      {"smiles": "CC(C)C1N=C2c3ccccc3N=C(SCC(=O)c3ccc(O)c(O)c3)N2C1=O", "note": "(stereo not given)", "Potency": "25.1 µM (active)"},
      {"smiles": "CCc1cc(CNC(=O)CC2C(=O)NCCN2Cc2ccccc2C(F)(F)F)on1", "note": "(stereo not given)", "activity change, negative = inhibition": -22.1},
      {"smiles": "O=C1CSC(=S)N1/N=C/c1ccc(O)c([N+](=O)[O-])c1", "activity change, negative = inhibition": -16.3},
      {"smiles": "CC(=O)c1c(C)[nH]c(=S)c(C#N)c1-c1ccc(F)cc1", "activity change, negative = inhibition": -4.15},
      {"smiles": "CCOC(=O)c1ccc(N=C2SC(C(=O)NC)CC(=O)N2CCc2ccccc2)cc1", "note": "(stereo not given)", "activity change, negative = inhibition": -2.87},
      {"smiles": "S=c1[nH]nc(COc2ccccc2)n1-c1ccccc1", "activity change, negative = inhibition": -9.54},
      {"smiles": "C[C@@H]1O[C@@H](OC[C@H]2O[C@@H](Oc3c(-c4cccc(O)c4O)oc4cc(O)cc(O)c4c3=O)[C@H](O)[C@@H](O)[C@@H]2O)[C@H](O)[C@H](O)[C@H]1O", "Potency": "7.08 µM (active)"},
      {"smiles": "Cc1ccc(/C=N/NC(=O)CSc2nc3ccccc3o2)cc1", "activity change, negative = inhibition": 1.12},
      {"smiles": "CC(=O)N1CCC(N(C(=O)Nc2ccc(Cl)cc2)C(C)C)CC1", "activity change, negative = inhibition": 6.42},
      {"smiles": "O=C(O)CCCCCCCCCC[n+]1ccccc1", "activity change, negative = inhibition": -3.66},
      {"smiles": "Oc1ccc(/C=N/NC2=NCCCCC2)c(O)c1", "Potency": "22.4 µM (active)"},
      {"smiles": "CCCn1nc(C(=O)N2CCCc3ccccc32)c2ccccc2c1=O", "activity change, negative = inhibition": 2.86},
      {"smiles": "Oc1ccc(N2CCN(C(=S)NCc3ccccc3)CC2)cc1", "activity change, negative = inhibition": -10.7},
      {"smiles": "Oc1ccc(/C=N/Nc2nc(-c3ccccc3F)nc3ccccc23)c(O)c1", "activity change, negative = inhibition": -27.2},
      {"smiles": "Oc1c(C=Nc2cccc3nsnc23)ccc2ccccc12", "activity change, negative = inhibition": -9.64},
      {"smiles": "Fc1ccc(N2CCN(Cc3cnc(Oc4ccc(Br)cc4)s3)CC2)cc1", "activity change, negative = inhibition": -5.18},
      {"smiles": "CCOc1ccccc1N=C1NC(=O)CS1", "activity change, negative = inhibition": 2.61},
      {"smiles": "c1ccc(-n2cccc2)c(N2CCCCC2)c1", "activity change, negative = inhibition": 7.49},
      {"smiles": "CS(=O)(=O)c1ccc(Cl)c(NC(=O)Nc2ccccc2)c1", "activity change, negative = inhibition": 4.04},
      {"smiles": "O=C1/C(=C/c2cccs2)SC(=S)N1C1CCS(=O)(=O)C1", "note": "(stereo not given)", "activity change, negative = inhibition": 1.93},
      {"smiles": "CCN(CC)CCN1C(=O)C(=O)/C(=C(/O)c2ccc(OC)c(OC)c2)C1c1ccccn1", "note": "(stereo not given)", "Potency": "22.4 µM (active)"},
      {"smiles": "COc1cc(/C=C2/C(=O)NN(c3ccc(F)cc3)C2=O)cc([N+](=O)[O-])c1O", "activity change, negative = inhibition": -19.9},
      {"smiles": "CCN1/C(=C/c2ccc3ccc(C)cc3[n+]2CC)Sc2ccccc21", "activity change, negative = inhibition": -7.04},
      {"smiles": "Cn1c(C(=O)O)ccc1S(=O)(=O)N(Cc1ccccc1)Cc1ccccc1", "activity change, negative = inhibition": 2.7},
      {"smiles": "CC(C)(C)OC(=O)NCCCCCC(=O)N/N=C/c1coc2ccccc2c1=O", "activity change, negative = inhibition": 2.67},
      {"smiles": "CC1(C)CC(=O)C(N=Nc2c(F)cccc2F)=C(O)C1", "activity change, negative = inhibition": -0.664},
      {"smiles": "CCOC(=O)c1c(CC(C)C)csc1/N=C/C1=C(O)CCCC1=O", "activity change, negative = inhibition": -4.66},
      {"smiles": "O=C1C(c2ccccn2)=[N+]([O-])c2ccccc21", "Potency": "12.6 µM (active)"},
      {"smiles": "Cc1ccccc1Nc1nnc(C)c(=O)[nH]1", "activity change, negative = inhibition": 2.79},
      {"smiles": "Cc1csc(NC(=O)NC2(C(F)(F)F)Oc3ccccc3O2)n1", "activity change, negative = inhibition": 9.22},
      {"smiles": "Cc1ccc(NC(=O)/C(=C\\c2ccccc2)NC(=O)c2ccco2)cc1", "activity change, negative = inhibition": 8.1},
      {"smiles": "Cc1ccnc(-n2sc3ccccc3c2=O)n1", "Potency": "12.6 µM (active)"},
      {"smiles": "CC(C)C[C@@H](CC(=O)N[C@@H](CCC(=O)O)CC(=O)O)NC(=O)[C@@H]1CCCC[C@H]1NC(=O)C[C@@H](NC(=O)C[C@H](Cc1c[nH]c2ccccc12)NC(=O)[C@@H]1CCCC[C@H]1N)C(C)C", "Potency": "15.8 µM (active)"},
      {"smiles": "COCCn1c(SCC(=O)Nc2cc(OC)ccc2OC)nc2c(c1=O)SC(C)C2", "note": "(stereo not given)", "activity change, negative = inhibition": -1.2},
      {"smiles": "O=C(NCc1nnc(SCC(=O)N2CCC(Cc3ccccc3)CC2)o1)c1ccco1", "activity change, negative = inhibition": 6.12},
      {"smiles": "Cc1cc(C)c(C)c(S(=O)(=O)N[C@@H](C)C(=O)OC(C)C(=O)NC(N)=O)c1C", "note": "(stereo not given in full)", "activity change, negative = inhibition": 11.9},
      {"smiles": "CC(C)(C)c1ccc(/C=C2\\Oc3c(ccc(O)c3CN3CCN(CCO)CC3)C2=O)cc1", "Potency": "14.1 µM (active)"},
      {"smiles": "O=C(Nc1ccc(F)cc1)c1cc2c(s1)CCCC2", "activity change, negative = inhibition": 0.588},
      {"smiles": "O=C(COC(=O)c1ccc[nH]c1=O)Nc1ccc2c(c1)OC(F)(F)O2", "activity change, negative = inhibition": -31.1},
      {"smiles": "COc1ccc(Cc2nnc(N/N=C/c3ccccc3O)[nH]c2=O)cc1OC", "Potency": "6.31 µM (active)"},
      {"smiles": "COc1ccc(CCNC(=O)CCCCn2c(=O)[nH]c3ccccc3c2=O)cc1OC", "activity change, negative = inhibition": 3.97},
      {"smiles": "CCCc1ccc(C(=O)[C@@H]2[C@@H](C(C)=O)N3c4ccc(F)cc4C=C[C@@H]3[C@@]23C(=O)Nc2ccccc23)cc1", "Potency": "14.1 µM (active)"},
      {"smiles": "CN(c1ccccn1)c1ncnc2[nH]ncc12", "activity change, negative = inhibition": -4.74}
    ]}
  ]
}
